Results from PubChem BioAssay (EPA / NIEHS).
The source made the active and inactive calls. How the source made its calls: active means hit-call score of the fitted dose curve at least 0.9, where 1 is the maximum; inactive means score below 0.9.

The compounds below were run on Pyruvate Dehydrogenase Kinase 4 (PDK4), PDK4 (gene 5166) (assay: LTEA_HepaRG_PDK4: Life Technologies and Expression Analysis (LTEA) Assay for Pyruvate Dehydrogenase Kinase 4 (PDK4) using HepaRG (AID 2283525)). Settings: mRNA level, 48 h; actives raise or lower the signal.
Experimental: LTEA_HepaRG is a cell based, multiplexed-readout assay that uses HepaRG, a human liver cell line, with measurements taken at 48 hours after chemical dosing on a 96-well plate.LTEA_HepaRG_PDK4 is one of 102 assay component(s) measured in the LTEA HepaRG cell culture assay. It is a marker of Diseases associated with PDK4 including Platelet Glycoprotein Iv Deficiency and Diabetes Mellitus, Noninsulin-Dependent.Data from the assay component LTEA_HepaRG_PDK4 was analyzed into 1 endpoint. This assay endpoint, LTEA_HepaRG_PDK4, was analyzed with bidirectional fitting relative to DMSO as the negative control and baseline of activity. Using a type of inducible reporter, measures of mRNA induction for gain or loss-of-signal activity can be used to understand regulation of transcription factor activity. To generalize the intended target to other relatable targets, this assay endpoint is annotated to the kinase intended target family, where the subfamily is serine/threonine kinase.
A total of 1060 chemcials from the ToxCast library were tested in eight-point concentration-response experiments. Cell culture and cytotoxicity assays were conducted at Thermo Fisher Scientific's Custom Services facility (Madison, WI). A single lot of human HepaRG cells (Thermo Fisher Scientific, Frederick, MD) was used for the cell culture experiments. 96-well format collagen type I coated plates of human HepaRG cells were prepared using established methods. Briefly, cryopreserved HepaRG cells were thawed, plated at a density of approximately 100,000 cells/well in HepaRG Thaw, Plate, and General Purpose media (HPRG770, Thermo Fisher Scientific), and incubated for 48 hours. 0.5% DMSO was selected as vehicle control to balance the requisite need of DMSO in HepaRG cultures to maintain differentiation (for example, baseline metabolism, proportions of hepatocytes vs. cholangiocytes), while enabling further hepatic receptor pathway activation (for example, PXR and CAR) in response to chemical exposure. 48 hours after plating, the culture medium was replaced with HepaRG Serum-Free Incudtion Media. Cells were exposed to each test chemical in duplicate and maintained in CO2 incubators for another 48 hours. Chemical plates were thawed to room temperature and 200x concentrations of treatment groups were prepared. 8-point conentration-reponse curves were made with the highest exposure at 100 uM, followed by half-log dilutions, all in 0.5% DMSO. Each test plate contained variouse controls, induction positive controls (1mM phenobarbital), cytotoxicity positive controls ([…] aflatoxin B1), vehicle controls (0.5% DMSO), and total lysis controls (0.5% DMSO). Cell morphology images were taken using an Essen IncuCyte FLR automated microscope, with six 96-well plates imaged in about 24 minutes. Images were captured and exported and JPEG files. Spent culture media was transfered to black-well plates for the LDH assay, and remaining media was sorted at -80 C for later use. Cells were treated with RLT buffer and frozen until shipped for gene expression analysis. Total RNA was isolated from the cell suspension in 75 uL of Buffer RLT (Qiagen, Germantown, MD 20874) by Quintiles/Expression Analysis (Durham, NC) using a custom isolation procedure. Total RNA from each plate well was transferred to a preamplification plate. Fluidigm's 96.96 Dynamic ArrayTM (Fluidigm, Amsterdam, the Netherlands) technology was used for gene expression analyses by quantitative reverse transcription polymerase chain reaction (qRT-PCR, performed by Quintiles/Expression Analysis, Durham, NC)89. Standard TaqManTM Assays (Applied Biosystems/ThermoFisher Scientific, Foster City, CA) were used to assess the expression of 93 genes selected based on their selectivity and sensitivity to important hepatic receptors known to be modulated by environmental chemicals; importance in human hepatocyte functionality; and hepatotoxicity. […]

Row | Structure (SMILES) | AC50 | outcome
1 | CC(=O)[O][Hg][c]1ccccc1 | 13.1 µM (active) | 
2 | O=C(Nc1ccc2[nH]ccc2c1)c1cc2cc(F)ccc2n1Cc1cccc(F)c1 | 89.3 µM (active) | 
3 | O=[N+]([O-])c1ccc(O)c([N+](=O)[O-])c1 | 11.8 µM (active) | 
4 | Cn1sc(Cl)cc1=O |  | inactive
5 | O=C1C2(Cl)C3(Cl)C4(Cl)C(Cl)(Cl)C5(Cl)C3(Cl)C1(Cl)C5(Cl)C24Cl (stereo unspecified) | 92.7 µM (active) | 
6 | CCN1CCC2(CC1)COc1cc3c(cc12)N(C(=O)c1ccc(-c2ccc(-c4nnc(C)o4)cc2C)cc1)CC3 | 28.4 µM (active) | 
7 | ClCC(Cl)CCl |  | inactive
8 | O=c1[nH]c(=O)[nH]c(=O)[nH]1 |  | inactive
9 | CC(C)(OO)c1ccccc1 |  | inactive
10 | CC(C)(C)c1cc(O)ccc1O |  | inactive
11 | ClC1(Cl)C2(Cl)C3(Cl)C4(Cl)C(Cl)(Cl)C5(Cl)C3(Cl)C1(Cl)C5(Cl)C24Cl (stereo unspecified) | 16.8 µM (active) | 
12 | CCOP(=S)(OCC)SCSP(=S)(OCC)OCC | 20.4 µM (active) | 
13 | C=C(C)C(=O)[O][Sn]([CH2]CCC)([CH2]CCC)[CH2]CCC | 1.18 µM (active) | 
14 | Cc1ccccc1N |  | inactive
15 | C=CC(=O)OCCCCCC(C)C |  | inactive
16 | CC(C)(C)CC(C)(C)c1ccc(O)cc1 |  | inactive

Row | Structure (SMILES) | AC50 | outcome
17 | CC(C)(c1ccccc1)c1ccc(O)c(C(C)(C)c2ccccc2)c1 |  | inactive
18 | CN(C)N=O |  | inactive
19 | CCC(=O)C(CC(C)N(C)C)(c1ccccc1)c1ccccc1 (stereo unspecified) |  | inactive
20 | NC(=O)O |  | inactive
21 | CCC(C)(C)c1ccc(O)c(C(C)(C)CC)c1 |  | inactive
22 | CCOP(=S)(OCC)Oc1nc(Cl)c(Cl)cc1Cl |  | inactive
23 | O=C(O)C(Cl)(Cl)Cl |  | inactive
24 | C[C@]12CCC(=O)C[C@@H]1CC[C@@H]1[C@@H]2CC[C@]2(C)[C@@H](O)CC[C@@H]12 |  | inactive
25 | O=C(O)C(F)(F)C(F)(F)C(F)(F)C(F)(F)C(F)(F)C(F)(F)F | 35.6 µM (active) | 
26 | CC12CC1(C)C(=O)N(c1cc(Cl)cc(Cl)c1)C2=O (stereo unspecified) | 16.2 µM (active) | 
27 | O=C(O)C(F)(F)C(F)(F)C(F)(F)C(F)(F)C(F)(F)C(F)(F)C(F)(F)C(F)(F)C(F)(F)C(F)(F)F |  | inactive
28 | CCCCCCCCc1ccc(O)cc1 | 69.3 µM (active) | 
29 | C[C@@H]1C[C@@H]([C@H](O)CC2CC(=O)NC(=O)C2)C(=O)[C@@H](C)C1 | 31.9 µM (active) | 
30 | COc1cc(-c2ccc(N)c(OC)c2)ccc1N |  | inactive
31 | Oc1cccc2cccnc12 |  | inactive
